# Reference: PubChem BioAssay
# Where “and” joins values, the source holds several entries; their conditions need not be identical. Equal values may be shown once. Results filed as inconclusive are left out. Calls of active or inactive are those of the source.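 Rule for the calls, unless noted: active = normalized viability below 100% at a tested concentration; inactive = the rest.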
# Columns and labels:
# [1] = P. berghei load reduction in hepatocytes – cell-based, HepG2, luciferase luminescence, HepG2 viability, primary screen (AID 624349; in the data active = parasite load remaining mostly below about 12%, no sharp cut-off; inactive = mostly above about 10%;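 note: 100% = mean of DMSO negative control wells on the same plate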); conditions: P. berghei liver stage in HepG2, luciferase luminescence, concentration not given here; parasite load remaining: stronger effect = lower value; viability: measured here: HepG2 viability without parasites
# [2] = tested on: Aerobactin synthetase IucA (Klebsiella pneumoniae); assay: inhibition of K. pneumoniae IucA enzyme – biochemical, Tocris library, absorbance (AID 1345561; call rule not given here;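 note: 100% = enzyme without compound and 0% = no enzyme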); conditions: purified IucA enzyme assay, absorbance (OD) read-out; stronger effect = lower value;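 tested at 8 µM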
# [3] = viability loss in pontine glioma line – cell-based, SU-DIPG-XVII, MIPE5.0, CellTiter-Glo, qHTS, dose response (AID 1347060; cut-off not given, nearly all actives have AC50 up to about 26 µM;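 note: cells exposed to compound for 48 hours before viability readout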); conditions: CellTiter-Glo ATP luminescence
# [4] = viability loss in pontine glioma line – cell-based, SU-DIPG-XIII, MIPE4.0, CellTiter-Glo, qHTS, dose response (AID 1347061; cut-off not given, nearly all actives have AC50 up to about 37 µM;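 note: cells exposed to compound for 48 hours before readout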); conditions: CellTiter-Glo ATP luminescence
# [5] = viability loss in pontine glioma line – cell-based, JHH-DIPG-1, MIPE4.0, CellTiter-Glo, qHTS, dose response (AID 1347062; cut-off not given, nearly all actives have AC50 up to about 27 µM;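 note: cells exposed to compound for two days before readout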); conditions: JHH-DIPG-1 viability, CellTiter-Glo ATP luminescence
# [6] = viability loss in pontine glioma line – cell-based, SU-DIPG-IV, MIPE4.0, CellTiter-Glo, qHTS, dose response (AID 1347063; cut-off not given, nearly all actives have AC50 up to about 30 µM;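 note: compound exposure lasted 48 hours before the viability readout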); conditions: CellTiter-Glo ATP luminescence
# [7] = viability loss in pontine glioma line – cell-based, SU-DIPG-XIII, MIPE5.0, CellTiter-Glo, qHTS, dose response (AID 1347064; cut-off not given, nearly all actives have AC50 up to about 23 µM;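 note: cells exposed to compound for 48 hours before the viability read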); conditions: CellTiter-Glo ATP luminescence
# [8] = viability loss in pontine glioma line – cell-based, SU-DIPG-XXV, MIPE5.0, CellTiter-Glo, qHTS, dose response (AID 1347065; cut-off not given, nearly all actives have AC50 up to about 26 µM;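 note: cells exposed to compound for 48 hours before ATP readout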); conditions: CellTiter-Glo ATP luminescence
# [9] = growth inhibition of DIPG cells – cell-based, MIPE4.0 library, CellTiter-Glo luminescence, qHTS (AID 1347066; cut-off not given, nearly all actives have AC50 up to about 30 µM;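 note: cells exposed to compound for 48 hours before readout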); conditions: SU-DIPG-VI viability, CellTiter-Glo ATP luminescence
# [10] = JHH-DIPG-1 glioma cell viability, MIPE5.0 library, CellTiter-Glo luminescence, qHTS (AID 1347067; cut-off not given, nearly all actives have AC50 up to about 26 µM;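 note: cells exposed to compound for 48 hours before readout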); conditions: JHH-DIPG-1 glioma viability, CellTiter-Glo ATP luminescence
# [11] = growth inhibition of DIPG cells – cell-based, MIPE5.0 library, qHTS (AID 1347068; cut-off not given, nearly all actives have IC50 up to about 30 µM;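 note: cells exposed to compound for 48 hours before viability readout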); conditions: SU-DIPG-XXV viability
# [12] = viability loss with induced miR-34 in A549 – imaging, A549 dox-inducible miR-34, nuclei and caspase counts, primary screen (AID 1347080;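 active = compounds whose cell count with miR-34 switched on is under 0.7 times the count with it off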); conditions: A549 miR-34 inducible, Hoechst nuclei count, 48 h
# [13] = compounds altering HSF1 focus formation in cells – imaging, Selleck Cancer Library (AID 1347162; in the data active = plate-normalised HSF1 focus index below about 0.46); conditions: human cells, HSF1 nuclear foci imaging, at 10 µM; SSMD: measured here: HSF1 foci SSMD mean; cell count: measured here: cell number; plate-normalised HSF1 focus index: stronger effect = lower value
# [14] = MELAS cybrid and Rieske KO viability enhancers – cell-based, MELAS cybrids, Rieske KO mouse fibroblasts, CellTiter-Glo, primary screen (AID 1508586;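 active = mean z-score across replicates of 1.96 or higher in either the MELAS or the Rieske mutant cell line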;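 note: z relative to plate mean and SD of compound and empty wells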); conditions: low glucose
# [15] = drug combination growth inhibition, ovarian cancer – cell-based, oncology-focused library, rucaparib conditional, profiling panel (AID 1508598); conditions: patient-derived ovarian cancer cells, CellTiter-Glo viability, 144 h, stronger effect = lower value
# [16] = galactose survival enhancers in mitochondrial complex I cybrids – cell-based, galactose medium, ATP luminescence, primary screen (AID 1645843;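 active = z-score of at least 1.8 in each of two replicates, scored against plate mean and spread of sample wells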;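 note: positive z means more ATP and so rescue of galactose-driven cybrid death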); conditions: complex I mutant cybrid cells, 72 h, stronger effect = higher value
# [17] = blockers of polyQ-driven CASP3 activation – cell-based (AID 1583); conditions: polyglutamine-induced caspase-3 activation, cell assay; stronger effect = higher value;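 tested at 10 µM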
# [18] = yeast 75Q aggregation reduction – 75Q-TubU reporter (AID 1593); conditions: Yeast 75Q polyglutamine aggregation reporter
# [19] = EMT-state selective cytotoxicity in co-culture – imaging, PC-3E GFP, TEM4-18 mCherry, primary screen (AID 1345086;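 active = compounds killing one labelled cell type while sparing the other, by normalised counts and ratio limits, not self-fluorescent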;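 for all read-outs here: cells exposed to compound for 72 h before imaging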;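 for red/green cell ratio (normalised): normalised mesenchymal count divided by normalised epithelial count so high means epithelial killing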); conditions: PC-3E GFP / TEM4-18 mCherry co-culture, imaging cell counts, at 1 µM; for red/green cell ratio (normalised): actives lie on both sides, counts scaled to control wells, 1 = unselective
# [20] = measured here: epithelial PC-3E GFP cell survival
# [21] = measured here: mesenchymal TEM4-18 mCherry cell survival
structure (smiles),measurement,setting,value
NC(=O)Nc1sc(-c2ccc(F)cc2)cc1C(N)=O,parasite load remaining,[1],72.5% (inactive)
same,viability,[1],79.5%
same,remaining activity,[2],122% (inactive)
same,AC50,[3],9.34 µM (active)
same,AC50,[4],11.8 µM (active)
same,AC50,[5],4.69 µM (active)
same,AC50,[6],1.05 µM (active)
same,AC50,[7],20.9 µM (active)
same,AC50,[8],7.42 µM (active)
same,AC50,[9],16.6 µM (active)
same,AC50,[10],5.9 µM (active)
same,IC50,[11],14.8 µM (active)
same,fold change,"[12]; stronger effect = lower value, cell number ratio, induced over uninduced",0.943 (inactive) and 1.1 (inactive)
same,fold change,[12]; measured here: relative caspase fold change +Dox/-Dox,0.476 and 0.704
same,cell count,"[12]; measured here: total cells with miR-34 induction, stronger effect = lower value",1490 and 2380
same,cell count,[12]; measured here: total cells without miR-34 induction,1580 and 2160
same,SSMD,[13],-1.15
same,cell count,[13],6750
same,plate-normalised HSF1 focus index,[13],0.95 (inactive)
same,z-score,"[14]; MELAS cybrid survival, CellTiter-Glo 48 h, stronger effect = higher value",0.0212 (inactive)
same,z-score,"[14]; Rieske KO mouse fibroblast survival, CellTiter-Glo 72 h",0.196
same,viability,"[15]; at 0.000305 µM, OCI-C5x cells, with rucaparib 10 µM, 100% = cells with rucaparib alone",113% (inactive)
same,viability,"[15]; at 0.000305 µM, OCI-C5x cells, without rucaparib",127% (inactive)
same,viability,"[15]; at 0.000305 µM, OCI-P5x cells, with rucaparib 20 µM, 100% = cells with rucaparib alone",116% (inactive)
same,viability,"[15]; at 0.000305 µM, OCI-P5x cells, without rucaparib",109% (inactive)
same,viability,"[15]; at 0.00122 µM, OCI-C5x cells, with rucaparib 10 µM, 100% = cells with rucaparib alone",118% (inactive)
same,viability,"[15]; at 0.00122 µM, OCI-C5x cells, without rucaparib",126% (inactive)
same,viability,"[15]; at 0.00122 µM, OCI-P5x cells, with rucaparib 20 µM, 100% = cells with rucaparib alone",106% (inactive)
same,viability,"[15]; at 0.00122 µM, OCI-P5x cells, without rucaparib",106% (inactive)
same,viability,"[15]; at 0.00488 µM, OCI-C5x cells, with rucaparib 10 µM, 100% = cells with rucaparib alone",124% (inactive)
same,viability,"[15]; at 0.00488 µM, OCI-C5x cells, without rucaparib",131% (inactive)
same,viability,"[15]; at 0.00488 µM, OCI-P5x cells, with rucaparib 20 µM, 100% = cells with rucaparib alone",105% (inactive)
same,viability,"[15]; at 0.00488 µM, OCI-P5x cells, without rucaparib",104% (inactive)
same,viability,"[15]; at 0.0195 µM, OCI-C5x cells, with rucaparib 10 µM, 100% = cells with rucaparib alone",115% (inactive)
same,viability,"[15]; at 0.0195 µM, OCI-C5x cells, without rucaparib",108% (inactive)
same,viability,"[15]; at 0.0195 µM, OCI-P5x cells, with rucaparib 20 µM, 100% = cells with rucaparib alone",102% (inactive)
same,viability,"[15]; at 0.0195 µM, OCI-P5x cells, without rucaparib",101% (inactive)
same,viability,"[15]; at 0.0781 µM, OCI-C5x cells, with rucaparib 10 µM, 100% = cells with rucaparib alone",115% (inactive)
same,viability,"[15]; at 0.0781 µM, OCI-C5x cells, without rucaparib",109% (inactive)
same,viability,"[15]; at 0.0781 µM, OCI-P5x cells, with rucaparib 20 µM, 100% = cells with rucaparib alone",102% (inactive)
same,viability,"[15]; at 0.0781 µM, OCI-P5x cells, without rucaparib",98.9% (active)
same,viability,"[15]; at 0.313 µM, OCI-C5x cells, with rucaparib 10 µM, 100% = cells with rucaparib alone",124% (inactive)
same,viability,"[15]; at 0.313 µM, OCI-C5x cells, without rucaparib",105% (inactive)
same,viability,"[15]; at 0.313 µM, OCI-P5x cells, with rucaparib 20 µM, 100% = cells with rucaparib alone",95.8% (active)
same,viability,"[15]; at 0.313 µM, OCI-P5x cells, without rucaparib",93% (active)
same,viability,"[15]; at 1.25 µM, OCI-C5x cells, with rucaparib 10 µM, 100% = cells with rucaparib alone",125% (inactive)
same,viability,"[15]; at 1.25 µM, OCI-C5x cells, without rucaparib",104% (inactive)
same,viability,"[15]; at 1.25 µM, OCI-P5x cells, with rucaparib 20 µM, 100% = cells with rucaparib alone",92.8% (active)
same,viability,"[15]; at 1.25 µM, OCI-P5x cells, without rucaparib",87.7% (active)
same,viability,"[15]; at 5 µM, OCI-C5x cells, with rucaparib 10 µM, 100% = cells with rucaparib alone",95.3% (active)
same,viability,"[15]; at 5 µM, OCI-C5x cells, without rucaparib",67.2% (active)
same,viability,"[15]; at 5 µM, OCI-P5x cells, with rucaparib 20 µM, 100% = cells with rucaparib alone",39% (active)
same,viability,"[15]; at 5 µM, OCI-P5x cells, without rucaparib",60.3% (active)
same,z-score,[16],0.96 (inactive)
NC[C@H]1O[C@H](O[C@H]2C(O[C@@H]3O[C@H](CO)[C@@H](O)[C@H]3O)[C@@H](O)[C@H](N)C[C@@H]2N)[C@H](N)[C@@H](O)[C@@H]1O (stereo partly specified),inhibition,[17],-18.6%
same,score,[18],1.41
same,parasite load remaining,[1],166% (inactive)
same,viability,[1],89%
same,red/green cell ratio (normalised),[19],0.87 (inactive)
same,normalised cell number,[19]; [20],1.26
same,normalised cell number,[19]; [21],1.1
COC1=CC(C)[C@@H]2C[C@H]3OC(=O)C[C@H]4C(C)=C(OC)C(=O)C([C@@]34C)[C@@]2(C)C1=O (stereo partly specified),inhibition,[17],22.5%
same,score,[18],1.3
same,red/green cell ratio (normalised),[19],0.78 (inactive)
same,normalised cell number,[19]; [20],1.31
same,normalised cell number,[19]; [21],1.03
CC[C@H](C)C(=O)O[C@H]1CCC=C2C=C[C@H](C)C(CCC3C[C@@H](O)CC(=O)O3)[C@H]21 (stereo partly specified),inhibition,[17],-3.44%
same,score,[18],0.88
same,red/green cell ratio (normalised),[19],0.93 (inactive)
same,normalised cell number,[19]; [20],0.95
same,normalised cell number,[19]; [21],0.89
